Bioassay records (PubChem)
Rows were chosen to be rich in hits. Some 1.6% of all compounds tested hit in one or more screens of this group.
V-ATPase pHluor = regulators of yeast V-ATPase proton pumping, primary screen, pHLuorin cytosolic pH fluorescence | S. cerevisiae | response, % at 10 µM | 350,000 tested, 0.37% active | AID 504577, 2011; in the data active means response mostly above about 7.3%, no sharp cut-off; inactive means mostly below about 5.4%; further: actives read high
GC-B act = human GC-B receptor activators, primary screen, HEK293 GC-B cells, cGMP TR-FRET, EC30 CNP; Atrial natriuretic peptide receptor 2 (Homo sapiens), P20594; 0% at EC30 CNP, 100% saturating CNP; activation, % at 10 µM; 370,000 tested, 0.11% active; AID 1920062, 2024;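 active means activation at 10 µM reaching about 35% in either raw or pattern-adjusted values, limit read from the data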
Efflux pump mplx = inhibitors of Candida efflux pumps in yeast, primary screen, S. cerevisiae, Nile Red, multiplex. S. cerevisiae Candida pump triplex. inhibition, % at 10 µM. 330,000 tested, 0.44% active. AID 485275, 2010;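 active means plate passing quality check with inhibition over a set limit, or well fluorescence over plate mean plus 4 SD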;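 further: Nile Red retained in pooled yeast measured as flow cytometry median fluorescence; 0% = buffer negative control and 100% = Enniatin B positive control; higher means more Nile Red kept so more efflux inhibition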
Rce1 inhib = yeast Rce1p protease inhibitors, primary screen, biochemical, fluorescence, cell-free homogeneous; yeast membranes, quenched prenylated peptide cleavage fluorescence; calls only; 290,000 tested, 0.27% active;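 active means fall in fluorescence gain of 50% or more versus controls, with final raw signal at or below 3038400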;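 further: plate controls were neutral control wells for no effect and wells lacking membranes for full effect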
NPR1 activator = GC-A stimulated cGMP production enhancers – HEK293 GC-A cells, cGMP TR-FRET, EC30 ANP, primary screen | 0% at EC30 ANP, 100% saturating ANP | activation, % at 10 µM | 370,000 tested, 0.14% active | Atrial natriuretic peptide receptor 1 (Homo sapiens), P16066; in the data active means activation above about 40%
NSD2 HMT inh = NSD2 histone methyltransferase inhibitors, primary screen, biochemical, AlphaScreen, single concentration, set 2. Histone-lysine N-methyltransferase NSD2 (Homo sapiens), O96028. AID 743445, 2014. inhibition, % at 12.5 µM. NSD2 peptide methylation, 120 min. 310,000 tested, 0.54% active; in the data active means inhibition above about 50%
Target sequence (O96028 whole entry, looked up): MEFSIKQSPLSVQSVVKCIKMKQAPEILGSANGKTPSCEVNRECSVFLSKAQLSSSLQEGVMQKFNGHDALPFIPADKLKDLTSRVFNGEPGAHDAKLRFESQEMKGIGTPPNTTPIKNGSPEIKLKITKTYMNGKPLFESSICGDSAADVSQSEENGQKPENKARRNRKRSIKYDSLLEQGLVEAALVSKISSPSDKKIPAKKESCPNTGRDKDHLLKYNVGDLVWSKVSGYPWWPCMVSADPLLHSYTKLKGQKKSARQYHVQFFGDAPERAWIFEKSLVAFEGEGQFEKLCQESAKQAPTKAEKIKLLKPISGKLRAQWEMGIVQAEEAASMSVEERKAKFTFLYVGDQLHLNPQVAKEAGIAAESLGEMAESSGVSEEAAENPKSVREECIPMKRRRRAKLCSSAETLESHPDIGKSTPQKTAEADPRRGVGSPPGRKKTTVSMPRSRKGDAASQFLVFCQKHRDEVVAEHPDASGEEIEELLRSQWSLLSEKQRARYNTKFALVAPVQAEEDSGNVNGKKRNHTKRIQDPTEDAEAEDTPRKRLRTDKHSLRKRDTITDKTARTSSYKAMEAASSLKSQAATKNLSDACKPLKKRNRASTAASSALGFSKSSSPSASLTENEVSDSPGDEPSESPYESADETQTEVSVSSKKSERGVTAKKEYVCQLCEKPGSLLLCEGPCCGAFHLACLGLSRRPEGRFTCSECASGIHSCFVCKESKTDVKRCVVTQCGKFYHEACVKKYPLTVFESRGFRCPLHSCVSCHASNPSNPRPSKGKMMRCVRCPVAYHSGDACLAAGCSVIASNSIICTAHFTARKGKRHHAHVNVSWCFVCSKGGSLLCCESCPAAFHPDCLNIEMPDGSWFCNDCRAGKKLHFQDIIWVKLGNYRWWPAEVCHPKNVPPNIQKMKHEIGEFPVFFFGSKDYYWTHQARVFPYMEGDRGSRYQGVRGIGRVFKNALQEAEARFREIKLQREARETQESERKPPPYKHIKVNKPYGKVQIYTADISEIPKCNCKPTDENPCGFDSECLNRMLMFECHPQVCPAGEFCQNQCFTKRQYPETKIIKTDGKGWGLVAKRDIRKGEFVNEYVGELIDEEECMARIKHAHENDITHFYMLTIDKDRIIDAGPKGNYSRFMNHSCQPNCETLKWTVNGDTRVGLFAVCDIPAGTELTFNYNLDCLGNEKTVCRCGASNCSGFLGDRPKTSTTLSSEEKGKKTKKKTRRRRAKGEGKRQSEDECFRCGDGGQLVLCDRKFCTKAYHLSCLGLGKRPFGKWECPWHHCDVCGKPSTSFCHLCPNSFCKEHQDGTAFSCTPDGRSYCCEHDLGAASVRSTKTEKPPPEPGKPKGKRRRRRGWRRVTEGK
Yeast cmpd fluor = counter-screen for efflux pump inhibitors: compound fluorescence | shares compounds with Efflux pump mplx | S. cerevisiae AD/pABC3, flow cytometry | fluorescence ratio to DMSO, % at 10 µM | 1,700 tested, 4% active | AID 588517;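 active means fluorescence ratio to DMSO above its plate's cutoff, the plate mean ratio plus 5 SD, cut at about 210% in these data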;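 further: unstained yeast with no Nile Red so the signal is compound autofluorescence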
CaMdr1 efflux inh = inhibitors of Candida albicans Mdr1 efflux, confirmation, flow cytometry, singleplex, Cherry Pick1 set | shares compounds with Efflux pump mplx | S. cerevisiae AD/CaMDR1, Nile Red efflux | inhibition, % at 10 µM | 1,700 tested, 1% active; in the data active means inhibition above about 26%;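 further: 0% = DMSO vehicle and 100% = reference inhibitor; higher means more Nile Red retained so more efflux inhibition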
Cdr2 pump inh = inhibitors of Candida albicans Cdr2 efflux pump, confirmation, S. cerevisiae AD/CaCDR2, flow cytometry, cherry pick 1, singleplex | shares compounds with Efflux pump mplx | Nile Red retention | Nile Red retention ratio vs DMSO, % at 10 µM | 1,700 tested, 4% active; in the data active means Nile Red retention ratio vs DMSO above about 190%;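 further: higher ratio means more blocking of Cdr2 efflux of the dye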
CaCdr1 efflux inh = inhibitors of Candida albicans Cdr1 efflux pump, confirmation, S. cerevisiae AD/CaCDR1, flow cytometry, cherry pick 1, singleplex; inhibition, % at 10 µM; Nile Red efflux; shares compounds with Efflux pump mplx; 1,700 tested, 1% active;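 active means inhibition above the screen-wide mean plus twice its standard deviation, cut at about 32% in these data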
* = called active by the depositor; i = inactive; nt = no result shown.

SMILES	V-ATPase pHluor	GC-B act	Efflux pump mplx	Rce1 inhib	NPR1 activator	NSD2 HMT inh	Yeast cmpd fluor	CaMdr1 efflux inh	Cdr2 pump inh	CaCdr1 efflux inh
COc1ccc(C(=O)NCCN2C(=O)C3C4C=CC(C4)C3C2=O)cc1OC (stereo not given)	nt	0.8	nt	nt	-2.4	-2.9	nt	nt	nt	nt
CC(C)Sc1cc(N2CCOCC2)nc(-c2ccc(Cl)cc2)n1	10.0	-2.5	0.0	i	-7.4	-0.5	94.0	0.0	91.1	-0.1
CCOC(=O)c1c(-c2ccccc2)oc2ccc(OCC)cc12	-0.5	-3.9	0.0	i	-5.2	-5.4	nt	nt	nt	nt
N/C(=N\OC(=O)c1cc(Cl)ccc1Cl)c1ccncc1	nt	-1.0	-0.1	i	-3.5	-1.9	nt	nt	nt	nt
COc1ccc(OC)c(/C=C2\SC(=S)N(NS(=O)(=O)c3ccccc3)C2=O)c1	-3.5	-5.1	-0.1	i	-8.0	8.7	nt	nt	nt	nt
CCOc1cc(/C=C2\SC(=Nc3ccccc3)N(c3ccccc3)C2=O)ccc1OCC(=O)O	0.3	2.5	6.4*	i	1.6	nt	98.6	-0.3	88.8	-0.3
COc1cccc(/C=C2\CC3(OC(=O)c4ccco4)CCCN2C3)c1 (stereo not given)	nt	-4.9	nt	nt	0.1	nt	nt	nt	nt	nt
CCCCCCCCCCOC(=O)Cn1c(COc2cccc(C)c2)[n+](C)c2ccccc21	-5.5	-0.2	1.0*	i	-9.1	17.9	110.0	0.0	120.4	0.0
Cc1ccccc1OC(C)C(=O)Nc1ccc(S(=O)(=O)N2CCCC2)cc1 (stereo not given)	-6.0	3.8	-1.0	i	1.0	-3.8	nt	nt	nt	nt
COc1cc2c(cc1OC)CN(C(=S)Nc1ccc(C)cc1C)CC2	-0.6	4.5	1.1*	i	-1.7	0.3	103.0	-0.1	101.8	-0.1
COC(=O)[C@]1(C#N)CC(=O)N(Cc2ccc(Cl)cc2)[C@@H]1c1ccccc1	nt	-5.5	nt	nt	-10.8	nt	nt	nt	nt	nt
COc1ccc(OC)c(S(=O)(=O)N2CCC(C(=O)NCc3cccs3)CC2)c1	nt	-3.5	nt	nt	4.8	3.0	nt	nt	nt	nt
Cc1ccc(S(=O)(=O)Nc2ccc(-n3cnnn3)cc2)cc1	-4.0	-1.3	0.9*	i	-1.3	-1.6	103.4	-0.1	101.5	-0.4
COc1ccc(NC(=O)N(C)C[C@H]2Oc3c(NC(=O)Nc4c(C)noc4C)cccc3C(=O)N([C@H](C)CO)C[C@@H]2C)cc1	2.6	-1.4	-0.2	nt	1.8	nt	100.3	-0.3	109.4	-0.1
COC(=O)C1=C[C@@H]([C@@H](C)[C@H](OC)c2ccccc2Br)[C@@H]2OCCC[C@H]12	nt	-12.8	nt	nt	0.2	nt	nt	nt	nt	nt
O=C(Nc1ccc2c(c1)OCO2)NC1CCCCN(Cc2cccc(Cl)c2)C1=O (stereo not given)	nt	-3.0	nt	nt	-3.0	nt	nt	nt	nt	nt
CCCCn1c2nc3ccccc3nc2c2c(=O)n(CCC(C)C)cnc21	-2.0	9.4	0.2	i	16.9	-2.7	nt	nt	nt	nt
COCCn1c(C)cc(C(=O)CSc2nc(C)nc3sc4c(c23)CCC4)c1C	2.0	4.7	1.6*	i	-11.3	-3.4	110.0	0.3	111.6	0.3
